Results on 33 compounds are retold here after PubChem BioAssay AID1851 (National Center for Advancing Translational Sciences (NCATS), 2009).

Hit rate of the full screen: of about 16,000 compounds, about 2,600 (16%) were called active. Roughly 20% stayed inconclusive and do not appear here. Calls come from the whole dose curve; as a rule, active = well fitted curve in the direction sought with a large enough effect; inconclusive = small, poorly fitted or top-dose-only effect, or effect the other way; inactive = no such curve, though single readings can be large or run the other way. Not all results are given here.
% is set by controls: 0 for no effect and ±100 for the full control effect.

The target of this experiment is Cytochrome P450 2D6 (Homo sapiens) (UniProt P10635). The experiment can be described thus: Cytochrome panel assay with activity outcomes. To be noted: recombinant CYP, pro-luciferin dealkylation, luminescence, p450-cyp2d6; series mostly up to 57.1 µM.
Cytochrome P450 2D6 (Homo sapiens), sequence (P10635 whole entry, looked up): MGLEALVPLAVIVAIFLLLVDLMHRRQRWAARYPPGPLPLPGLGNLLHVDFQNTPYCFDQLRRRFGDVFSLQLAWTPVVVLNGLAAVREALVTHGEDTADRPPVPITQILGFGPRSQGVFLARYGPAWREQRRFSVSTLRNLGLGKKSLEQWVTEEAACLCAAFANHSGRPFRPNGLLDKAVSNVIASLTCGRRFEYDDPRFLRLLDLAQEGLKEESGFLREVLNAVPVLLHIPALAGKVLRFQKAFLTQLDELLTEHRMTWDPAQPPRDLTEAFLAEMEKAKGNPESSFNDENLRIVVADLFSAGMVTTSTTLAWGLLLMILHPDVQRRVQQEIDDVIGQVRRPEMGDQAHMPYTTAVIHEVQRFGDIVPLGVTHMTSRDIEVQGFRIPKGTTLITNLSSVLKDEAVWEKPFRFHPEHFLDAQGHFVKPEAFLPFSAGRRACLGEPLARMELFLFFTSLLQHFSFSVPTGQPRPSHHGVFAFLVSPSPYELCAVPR
The term AC50 denotes the concentration at which the activity in the assay is half-maximal. Consider `CCn1c(SCc2ccc(C#N)cc2)nnc1-c1ccc(S(=O)(=O)N2CCCCC2)cc1`, for which the AC50 entry is “inactive”. Turning to `CC(C)(Oc1ccc([C@@H]2CC2(Cl)Cl)cc1)C(=O)O`, the AC50 result is “inactive”. `CCCCN1CCC(n2c(=O)[nH]c3ccccc32)CC1`: the AC50 is 3.16 µM (active). Regarding `Cc1ncc(CO)c(CO)c1O`, the AC50 result is “inactive”. `CCOC(=O)c1[nH]c2cc(OC)c(OC)cc2c1NC(=O)c1ccc2c(c1)OCO2`: the AC50 entry was “inactive”. For the compound `CCN(CC)c1ccc(NC(=O)c2cccnc2)c(C)c1`, the AC50 result was “inactive”. Turning to `COc1cc(C(=O)Nc2ccc3c(c2)OCCO3)c(-n2cnnn2)cc1OC`, the AC50 entry is “inactive”. As to `CNc1ncncc1-c1ccccc1OC`, the AC50 result was “inactive”. Same read-out and setting: to `CCOC(=O)c1ccccc1NC(=O)CSc1cccc[n+]1[O-]` belongs “inactive”. For `COc1c(/C=N/Nc2ccc([N+](=O)[O-])cc2[N+](=O)[O-])c(C)nn1-c1ccccc1`, the AC50 entry was “inactive”.

As to `CN(C)c1ccc(C(c2ccc(N(C)C)cc2)c2ccc([N+](=O)[O-])cc2)cc1`, the activity, negative = inhibition was 14% [at 11.4 µM] (inactive). As to `COC(=O)C/C=C\[C@@H](C)[C@@H](/C=N\O[C@@H](C)c1cc(-c2c(C)cc(C)cc2C)no1)NS(=O)(=O)c1ccc(C)cc1`, the activity, negative = inhibition was 10.9% [at 11.4 µM] (inactive). On to `Cc1ccc(NC(=O)CSCC(=O)Nc2ccc(N3CCOCC3)c(Cl)c2)cc1`, for which the AC50 was 14.1 µM (active). As for `CC(C)(C)Nc1nc(N2CCCC2)nc(N2CCCC2)n1`, the AC50 is 3.55 µM (active). Take `CCCCC/C=C\C[C@H](O)/C=C\c1cccc(C[C@H](O)CCCCO)n1`: the AC50 entry is “inactive”. Consider `C=C(C)CN(CC#N)CC(=C)C`, for which the activity, negative = inhibition is 5.94% [at 11.4 µM] (inactive).

`CCc1nnc(NC(=O)c2cc(-c3ccccc3)nn2-c2ccccc2)s1`: the AC50 entry is “inactive”. Consider `CCN(CC)C(=S)SSC(=S)N(CC)CC`, for which the AC50 entry is “inactive”. Take `O=C(CSc1nc2ccccc2c(=O)n1CCCC(=O)N1CCCC1)NCc1ccco1`: the AC50 result was “inactive”.

Consider `O=C1c2ccccc2CC[C@H]1CNCCc1ccc(O)cc1`, for which the AC50 is 0.398 µM (active). As to `Cc1ccccc1-c1cncnc1NCc1ccccc1`, the AC50 is 12.6 µM (active).

`[O-][N+](CCO)(CCO)c1ncnc2nc[nH]c12`: the activity, negative = inhibition is -0.262% [at 11.4 µM] (inactive). Turning to `COC(=O)COc1cccc(NC(=O)c2ccc(C)cc2)c1`, the AC50 entry is “inactive”.

As to `O=C(O)c1cc(-c2ccc(-c3ccc(-c4cc(C(=O)O)c5cc(Cl)ccc5n4)cc3)cc2)nc2ccc(Cl)cc12`, the activity, negative = inhibition was 16.7% [at 11.4 µM] (inactive). In the case of `CN1C(=O)C(CC(=O)Nc2ccc(F)cc2)N(CCCc2ccccc2)C1=S` (stereo not drawn), the AC50 is 2 µM (active).

With `Clc1ccc2c(c1)C1=C(C(c3ccncc3)O2)C(c2ccc(Br)cc2)n2ncnc2N1` (stereo not drawn), the AC50 result was “inactive”. As for `O=C(NCC1CCCO1)c1cc(-c2ccc(Cl)cc2Cl)on1` (stereo not drawn), the AC50 entry was “inactive”. Still for that read-out and setting: then `O=C(Nc1ccc(F)cc1Cl)c1ccc2c(=O)n3c(nc2c1)CCCCC3`, with “inactive”; and `Cc1ccc(S(=O)(=O)NCC(=O)N(CC(=O)NCc2ccco2)Cc2cccs2)cc1`, with 3.98 µM (active). `CCCc1nnc(SCC(=O)N2CCCCC2C)n1CCCOC` (stereo not drawn): the AC50 entry was “inactive”.

Turning to `NC(=O)c1ccc([N+](=O)[O-])cc1SCc1ccccc1`, the AC50 entry is “inactive”. On to `COc1ccc(C(=O)n2c(SC)nc3cc4c(cc32)OCCO4)cc1`, for which the AC50 result was “inactive”. Turning to `CCCCNC(=O)CSc1nc2cc(OC)c(OC)cc2c(=O)n1Cc1ccc(OC)cc1`, the AC50 result is “inactive”.
